This passage reports composite z-score and z-score results from PubChem BioAssay.

Active and inactive are the calls of the source. Unless noted, how the calls were made is not given here.

Test [1] in a line: compounds binding Alexa647 anti-His antibody – biochemical, small-molecule microarray, 635 nm fluorescence, artefact control for SMM control protein annotation, primary screen (AID 1128).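 Further: score merges feature fluorescence with signal-to-noise for each printed compound spot.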 Conditions: higher = more signal.
Test [2] deals with Human papillomavirus type 1a E7 protein (residues 1-88). In words: HPV1a E7 small-molecule binders, primary screen, biochemical, small-molecule microarray, residues 1-88, 635 nm (AID 1129). Conditions: small-molecule microarray binding, fluorescence 635 nm; higher = more signal.
In test [3] the target is Focal adhesion kinase 1 (Homo sapiens) (UniProt Q05397). The test is described as follows: PTK2 protein binding on printed compound slides – biochemical, small-molecule microarray, 635/667 nm fluorescence, BSA, DTT, primary screen (AID 1130).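 Further: composite of spot emission at 667 nm and signal to noise over triplicate slides.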 As to conditions: 635 nm fluorescence, higher = more signal.
The test system of test [4] is Fibrinogen (Alexa647-labelled). In words: Alexa647-fibrinogen binding to printed small molecules – biochemical, small-molecule microarray, 635/667 nm fluorescence, artefact control for SMM control-protein annotation, profiling panel (AID 1131).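 Further: z-score merges 667 nm fluorescence with per-spot signal-to-noise over triplicate slides.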 As to conditions: fibrinogen-A647 binding fluorescence, higher = more signal.
The target of test [5] is Follistatin (Homo sapiens) (UniProt P19883). The test is described as follows: FST protein binding to printed compounds – biochemical, small-molecule microarray, 635/667 nm fluorescence, primary screen (AID 1132). Conditions: 635 nm fluorescence, higher = more signal.
The target of test [6] is Fibroblast growth factor 2 (Homo sapiens) (UniProt P09038). The test is described as follows: basic fibroblast growth factor binding to printed compounds – biochemical, small-molecule microarray, 635/667 nm fluorescence, primary screen (AID 1133). Conditions: FGF2, fluorescence 635/667, higher = more signal.
A short description of test [7]: JC-1 mitochondrial potential readout, lung cancer cells – cell-based, A549, JC-1 fluorescence, basal, 24 h, 100 nL, profiling panel (AID 1138).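 Further: A549 lung adenocarcinoma cells under basal conditions with no added stimulus; test concentration not given here.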 Conditions: higher = more signal.
For test [8], the system named is Lefty1. The test is described as follows: Lefty1 protein binding to printed compounds – biochemical, small-molecule microarray, 635/667 nm fluorescence, primary screen (AID 1139). As to conditions: fluorescence 635/667, higher = more signal.
The subject of test [9] is wheat germ agglutinin (Triticum aestivum), Alexa647-labelled. The test is described as follows: Alexa647-WGA lectin binding to printed small molecules – biochemical, small-molecule microarray, 635/667 nm fluorescence, artefact control for SMM control-protein annotation, profiling panel (AID 1140).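 Further: score merges 667 nm feature emission with signal to noise over triplicate slides.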 As to conditions: WGA-A647 binding, 635 nm fluorescence, higher = more signal.

Test [10] addresses Luciferin 4-monooxygenase (Photinus pyralis) (UniProt P08659). The test is described as follows: inhibition of purified Photinus pyralis luciferase – biochemical, luminescence, purified enzyme, 2006 set, primary screen (AID 1141).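 Further: cell-free assay with purified firefly luciferase at 100 ng per well in PBS; test concentration not given here.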 Conditions: purified firefly luciferase, SteadyGlo luminescence, 30 min; higher = more signal, called active from +8 up or from −8 down.
For test [11], the system named is Wnt5a (protein binding on small-molecule microarray). The test is described as follows: small molecules binding Wnt5a protein – biophysical, small-molecule microarray, 635/667 nm fluorescence, primary screen (AID 1142).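 Further: fluorescence read at 667 nm with signal to noise per printed feature.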 As to conditions: 635 nm fluorescence, higher = more signal.
The nature of test [12]: ATP-based viability of Huh7 replicon cells – cell-based, CellTiter-Glo luminescence, basal, 48 h, cytotoxicity control for HCV replication inhibitor project, primary screen (AID 1143).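 Further: Huh7 hepatoma cells carrying a hepatitis C replication reporter with no stimulus; test concentration not given here.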 Conditions: higher = more signal, called active from +8 up or from −8 down. (In general: Replicon systems follow genome replication, usually without infectious particles.)
Test [13] is described as follows: Pseudomonas biofilm growth suppression – PAO1 strain, BacTiter-Glo luminescence, LB-PBS, primary screen (AID 1144). Conditions: P. aeruginosa PAO1 biofilm, 12 h, higher = more signal.
A short description of test [14]: basal CRE-LacZ reporter activity in PC12 – cell-based, unstimulated, primary screen (AID 1145). Conditions: no forskolin, luminescence, 4.5 h, higher = more signal, called active from +8 up or from −8 down.
The nature of test [15]: forskolin-driven CRE-LacZ activity in PC12 – cell-based, CRE-LacZ reporter, forskolin-stimulated, primary screen (AID 1146).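 Further: PC12 cells with 6xCRE LacZ reporter stimulated by forskolin 10 µM; beta-galactosidase reporter signal reflecting CREB driven transcription.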 As to conditions: luminescence, 4.5 h, higher = more signal, called active from +8 up or from −8 down.
The target of test [16] is Streptavidin (Streptomyces avidinii) (UniProt P22629). In words: compounds binding control protein streptavidin – biophysical, small-molecule microarray, 635/667 nm fluorescence, artefact control for SMM compound annotation, primary screen (AID 1147).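 Further: signal reflects streptavidin binding to arrayed compounds as a control protein.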 As to conditions: higher = more signal.
Test [17] in a line: probe aInhba binding on compound microarray – biochemical, small-molecule microarray, 635/667 nm fluorescence, primary screen (AID 1148).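 Further: score merges 667nm spot fluorescence with signal-to-noise for antibody binding to printed compounds.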 Conditions: higher = more signal.
Test [18] has as its target Torsin-1A (Homo sapiens) (UniProt O14656). The test is described as follows: TOR1A wild-type binding on microarray – cell lysate, small-molecule microarray, lysate, 635/667 nm, primary screen (AID 1149). As to conditions: COS7 hTOR1A-WT lysate, 635 nm fluorescence, higher = more signal.
For test [19] the target is unchanged. The test is described as follows: torsin A mutant lysate binding on microarrays – cell lysate, small-molecule microarray, COS7 lysate, 635/667 nm fluorescence, primary screen (AID 1150).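 Further: score pools 667 nm emission and signal to noise measuring lysate protein binding.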 Conditions: COS7 hTOR1A mutant lysate, 635 nm fluorescence, higher = more signal.
Test [20] concerns Sonic hedgehog protein (Shh). The test is described as follows: Sonic hedgehog microarray binding compounds – biochemical, small-molecule microarray, 635/667 nm fluorescence, primary screen (AID 1151).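 Further: Shh protein binding to compounds spotted on small-molecule microarray slides; score combines spot fluorescence intensity with signal-to-noise across triplicate slides.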 As to conditions: 635 nm fluorescence, higher = more signal.

Sequence of Streptavidin (Streptomyces avidinii) (P22629 whole entry, looked up): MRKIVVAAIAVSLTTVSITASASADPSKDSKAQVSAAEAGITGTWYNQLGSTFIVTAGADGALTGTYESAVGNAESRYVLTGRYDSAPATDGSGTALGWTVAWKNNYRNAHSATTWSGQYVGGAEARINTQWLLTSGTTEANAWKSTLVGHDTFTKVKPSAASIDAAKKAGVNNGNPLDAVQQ
Sequence of Fibroblast growth factor 2 (Homo sapiens) (P09038 whole entry, looked up): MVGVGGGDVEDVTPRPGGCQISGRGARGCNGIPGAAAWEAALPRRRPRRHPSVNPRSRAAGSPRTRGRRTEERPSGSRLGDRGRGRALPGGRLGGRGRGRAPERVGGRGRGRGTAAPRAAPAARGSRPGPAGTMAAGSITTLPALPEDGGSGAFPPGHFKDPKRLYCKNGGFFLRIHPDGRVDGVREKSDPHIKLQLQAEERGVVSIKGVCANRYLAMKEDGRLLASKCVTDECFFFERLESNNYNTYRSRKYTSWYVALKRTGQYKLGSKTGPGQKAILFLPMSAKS
Sequence of Follistatin (Homo sapiens) (P19883 whole entry, looked up): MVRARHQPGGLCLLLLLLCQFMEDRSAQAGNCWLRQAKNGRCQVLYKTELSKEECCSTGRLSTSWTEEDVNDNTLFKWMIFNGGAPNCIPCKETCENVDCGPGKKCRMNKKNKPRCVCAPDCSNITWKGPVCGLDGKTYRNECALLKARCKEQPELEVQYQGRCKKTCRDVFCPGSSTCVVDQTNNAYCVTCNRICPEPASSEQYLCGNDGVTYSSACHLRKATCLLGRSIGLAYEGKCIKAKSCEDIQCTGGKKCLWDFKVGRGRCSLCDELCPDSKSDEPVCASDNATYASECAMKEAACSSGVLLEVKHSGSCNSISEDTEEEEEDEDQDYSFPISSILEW
Sequence of Luciferin 4-monooxygenase (Photinus pyralis) (P08659 whole entry, looked up): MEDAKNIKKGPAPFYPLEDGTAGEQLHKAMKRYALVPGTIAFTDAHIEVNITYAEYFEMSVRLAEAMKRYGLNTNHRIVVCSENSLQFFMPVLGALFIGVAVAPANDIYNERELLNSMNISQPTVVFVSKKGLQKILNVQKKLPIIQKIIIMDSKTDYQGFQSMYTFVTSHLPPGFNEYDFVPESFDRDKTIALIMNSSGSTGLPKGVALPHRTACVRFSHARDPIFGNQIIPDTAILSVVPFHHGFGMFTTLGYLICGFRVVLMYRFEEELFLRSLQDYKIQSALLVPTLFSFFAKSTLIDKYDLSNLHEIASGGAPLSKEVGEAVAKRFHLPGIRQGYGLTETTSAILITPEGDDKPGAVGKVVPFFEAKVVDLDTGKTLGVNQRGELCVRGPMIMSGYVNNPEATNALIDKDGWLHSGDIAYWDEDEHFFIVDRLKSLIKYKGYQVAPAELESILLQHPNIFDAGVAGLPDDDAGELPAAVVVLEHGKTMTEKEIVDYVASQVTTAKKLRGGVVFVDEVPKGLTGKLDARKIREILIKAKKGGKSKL
Sequence of Torsin-1A (Homo sapiens) (O14656 whole entry, looked up): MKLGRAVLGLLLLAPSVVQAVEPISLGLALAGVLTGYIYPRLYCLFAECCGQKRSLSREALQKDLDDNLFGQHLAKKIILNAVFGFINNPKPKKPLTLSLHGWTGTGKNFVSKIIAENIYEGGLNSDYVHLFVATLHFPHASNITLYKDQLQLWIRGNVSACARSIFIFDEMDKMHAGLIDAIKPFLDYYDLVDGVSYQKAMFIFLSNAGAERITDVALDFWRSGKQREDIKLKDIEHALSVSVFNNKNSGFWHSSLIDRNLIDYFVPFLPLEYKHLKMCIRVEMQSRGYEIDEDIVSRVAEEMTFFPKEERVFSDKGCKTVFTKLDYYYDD
Sequence of Focal adhesion kinase 1 (Homo sapiens) (Q05397 whole entry, looked up): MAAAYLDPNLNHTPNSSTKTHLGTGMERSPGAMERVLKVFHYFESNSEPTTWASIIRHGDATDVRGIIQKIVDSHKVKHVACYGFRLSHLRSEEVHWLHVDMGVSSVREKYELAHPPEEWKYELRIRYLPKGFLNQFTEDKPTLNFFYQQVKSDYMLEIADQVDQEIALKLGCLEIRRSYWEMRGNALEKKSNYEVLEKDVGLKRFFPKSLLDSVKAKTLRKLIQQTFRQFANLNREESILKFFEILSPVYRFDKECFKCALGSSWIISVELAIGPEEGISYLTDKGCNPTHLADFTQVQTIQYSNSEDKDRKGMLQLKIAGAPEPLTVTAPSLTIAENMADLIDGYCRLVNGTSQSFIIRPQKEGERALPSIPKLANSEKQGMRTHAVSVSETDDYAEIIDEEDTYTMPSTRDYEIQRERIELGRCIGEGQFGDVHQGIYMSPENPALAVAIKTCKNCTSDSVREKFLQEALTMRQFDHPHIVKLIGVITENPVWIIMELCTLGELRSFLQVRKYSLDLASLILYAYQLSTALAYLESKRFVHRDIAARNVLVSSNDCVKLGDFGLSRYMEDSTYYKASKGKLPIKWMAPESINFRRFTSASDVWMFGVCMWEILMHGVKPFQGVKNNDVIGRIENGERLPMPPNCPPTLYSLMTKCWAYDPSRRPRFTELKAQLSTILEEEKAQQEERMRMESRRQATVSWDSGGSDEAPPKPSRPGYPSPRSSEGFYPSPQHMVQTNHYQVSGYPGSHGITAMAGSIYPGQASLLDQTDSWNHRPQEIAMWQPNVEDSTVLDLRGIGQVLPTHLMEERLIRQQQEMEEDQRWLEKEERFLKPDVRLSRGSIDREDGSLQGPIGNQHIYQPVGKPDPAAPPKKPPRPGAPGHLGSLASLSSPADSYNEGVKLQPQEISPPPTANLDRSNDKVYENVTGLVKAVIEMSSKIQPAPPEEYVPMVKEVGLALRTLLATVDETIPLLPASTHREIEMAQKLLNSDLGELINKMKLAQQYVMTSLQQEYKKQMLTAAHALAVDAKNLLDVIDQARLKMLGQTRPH

Consider `COC(=O)[C@@]1(Cc2ccccc2)[C@H]2c3cc(C(=O)N4CCCC4)n(CCSCCO)c3C[C@H]2CN1C(=O)c1ccccc1`, for which the composite z-score in test [1] was 2.38; in test [2], 1.21; in test [3], 0.776; in [4], 0.975; in [5] it was 0.337; in [6], 0.101. Besides, the composite z-score in [8] came out at 0.0341; in [9] it was 0.844; in test [11], 0.554; in test [16], 1.15; in test [17], 0.545; in test [18], 0.424. The composite z-score in [19] stood at 0.989; in test [20], 0.0779. The z-score is 0.451 in test [7]; 0.103 (inactive) in test [10]; -1.17 (inactive) in test [12]; 0.019 (inactive) in [13]; 0.387 (inactive) in [14]; 2.14 (inactive) in [15].
On to `COCCCNC(=O)[C@@H]1c2ccccc2C(=O)N(C2Cc3ccccc3C2)[C@H]1c1ccc(CO)cc1`, for which the composite z-score is 3.04 in test [1]; 1 in test [2]; 0.407 in test [3]; -0.284 in test [4]; 1.08 in [5]; 1.35 in [6]. The composite z-score in test [8] was 0.278; in [9] it was -0.196; in test [11], -0.0499; in [16], -0.449; in test [17], 0.208; in test [18], 0.717. For the same molecule, the composite z-score was -0.184 in [19] and 0.457 in [20]. Also, the z-score in test [7] was 2.76; in [10], -0.714 (inactive); in test [12], 0.646 (inactive); in test [13], 0.48 (inactive); in [14] it was -0.619 (inactive); in [15], -0.67 (inactive).
Regarding `COc1cccc(/C=C(\C#N)C(=O)Nc2c(C)n(C)n(-c3ccccc3)c2=O)c1`, the composite z-score in test [1] is 0.352; in [2] it was 0.0072; in [3], 0.268; in test [4] it was 0.85; in test [5] it was 0.346; in test [6], 0.365. Moreover, the composite z-score in [8] is 0.363; in test [9] it was 0.713; in test [11], 0.152; in [16], 0.841; in [17] it was -0.206; in test [18], 0.217. In addition, the composite z-score was 0.285 in [19] and 0.241 in test [20]. In addition, the z-score was 0.697 in [7]; 0.109 (inactive) in [10]; -2.45 (inactive) in test [12]; -1.47 (inactive) in [13]; -0.788 (inactive) in test [14]; -0.821 (inactive) in test [15].
Turning to `COc1ccc(CCNC(=O)[C@@]2(Cc3ccccc3I)c3ccccc3C(=O)N(Cc3ccccc3Cl)[C@H]2c2ccc(CO)cc2)cc1`, the composite z-score in [1] amounted to 0.0199; in test [2] it was 0.899; in test [3], 0.196; in test [4], 0.0632; in test [5], 0.0376; in test [6] it was 0.0031. In addition, the composite z-score in test [8] is -0.321; in [9] it was 0.0638; in [11], 0.0402; in test [16], -0.555; in [17], 0.502; in [18], -0.36. For the same molecule, the results for the composite z-score in test [19] and in test [20] were 0.397 and 0.527, respectively. The z-score is 0.311 in test [7]; -0.0513 (inactive) in test [10]; -2.74 (inactive) in test [12]; -0.144 (inactive) in test [13]; 0.0387 (inactive) in test [14]; 0.752 (inactive) in test [15].
Consider `CC(C)CCC[C@@H](C)[C@H]1CC[C@@]2(C)C3=C(CC[C@]12C)[C@@]1(C)CC[C@H](OC(=O)c2ccccc2)C(C)(C)C1CC3` (stereo not given in full), for which the composite z-score is 0.226 in test [1]; 0.29 in test [2]; -0.0586 in test [3]; 0.816 in test [4]; 0.438 in test [5]; 0.288 in test [6]. The composite z-score was 0.591 in test [8]; 0.134 in [9]; 0.0964 in test [11]; 0.18 in [16]; -0.178 in [17]; 0.316 in test [18]. The composite z-score in test [19] came to 0.171; in test [20] it was 0.364. Further, the z-score in [7] is 0.442; in [10], -0.0355 (inactive); in test [12] it was -1.16 (inactive); in test [13], -1.65 (inactive); in test [14], 0.581 (inactive); in test [15], -0.653 (inactive).
